Assay outcomes as filed in PubChem BioAssay.
FLuc counter: firefly luciferase modulation, counter-screen for miR-21 project; purified FLuc, Km substrates, luminescence inhibition; Potency, µM (top dose mostly 57.5 µM), without a hit: at the highest dose activity change, negative = inhibition, hits mostly inhibitors; 360,000 tested, 6.9% active;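 note: plate controls were vehicle for no effect and reference inhibitor for full effect; nearly all actives have a fitted effect of over 55% in size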
Target sequence (P08659 whole entry, looked up): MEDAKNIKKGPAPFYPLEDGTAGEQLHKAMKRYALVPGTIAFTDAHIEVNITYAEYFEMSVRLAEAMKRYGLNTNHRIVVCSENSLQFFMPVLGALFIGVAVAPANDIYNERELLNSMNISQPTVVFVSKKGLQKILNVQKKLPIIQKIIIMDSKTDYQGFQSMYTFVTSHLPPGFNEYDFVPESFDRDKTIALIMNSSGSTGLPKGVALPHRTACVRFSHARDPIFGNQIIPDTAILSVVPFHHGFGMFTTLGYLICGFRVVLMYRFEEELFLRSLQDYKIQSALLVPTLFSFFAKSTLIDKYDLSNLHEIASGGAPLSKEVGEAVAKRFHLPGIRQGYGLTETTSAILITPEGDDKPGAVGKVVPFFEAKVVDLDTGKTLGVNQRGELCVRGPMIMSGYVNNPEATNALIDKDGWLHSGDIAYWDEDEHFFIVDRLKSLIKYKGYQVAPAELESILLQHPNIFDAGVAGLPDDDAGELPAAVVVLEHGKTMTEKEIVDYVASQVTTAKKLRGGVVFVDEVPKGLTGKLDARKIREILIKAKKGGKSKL
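Purified P. pyralis luciferase (10nM final) with 10uM D-luciferin and 10uM ATP (Km levels) in 50mM Tris acetate pH 7.5, 10mM Mg acetate, 0.01% Tween-20, 0.05% BSA; qHTS 6-point titration, ~60 µM downward; luminescence read.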
SMN2 splice up: SMN2 splice variant enhancement; HEK293 SMN2-luciferase splicing reporter, luminescence, 30-36 h; Potency, µM (titrated, usually from 46.1 µM), for the others: at the top dose activity change, positive = activation, usual class: activators; 210,000 tested, 2.8% active; AID 1458; note: % of control where 0% means no effect; nearly all actives have a fitted effect of over 55% in size
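HEK293 cells carry an SMN2 minigene-luciferase reporter in which exon 7 inclusion puts luciferase in frame. Cells were seeded at 2000 cells/well, attached for 10-12 hours, then exposed to compounds for 30-36 hours at 37C before ONE-Glo luminescence.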
NPC1 promoter act: activators of NPC1 promoter | Huh7 NPC1 promoter luciferase reporter, 24 h | Potency, µM (top dose mostly 9.22 µM), without a hit: top-dose activation, usual class: activators | 320,000 tested, 2.4% active; note: % of control where 0% means no effect; nearly all actives have a fitted effect of over 60% in size
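Luminescence read-out of NPC1 promoter-driven luciferase in stably transfected Huh7 cells; compounds delivered in DMSO and left 24 h at 37C, 5% CO2, qHTS titration format.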
ELG1 genotox: genotoxicity induction in ELG1-luciferase HEK293T cells | 330,000 tested, 1.3% active | HEK293T ELG1-luciferase reporter, luminescence, 16 h | Potency, µM (titrated, usually from 46 µM), for the others: at the top dose activity change, positive = activation, most hits filed as activators | AID 504466; note: % of control where 0% means no effect; nearly all actives have a fitted effect of over 60% in size
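Genotoxicity was scored as increased ELG1-luciferase reporter signal, measured by ONE-Glo luminescence (30 min, room temperature). Compound or vehicle exposure of the HEK293T reporter cells lasted 16 hr at 37°C.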
Rab9 promoter act: activators of Rab9 promoter; Potency, µM (series often up to 9.22 µM), inactives show top-dose activation, negative = inhibition, hits mostly activators; Huh7 Rab9 promoter-luciferase reporter, luminescence, 24 h; AID 485297; 320,000 tested, 2.8% active; note: % of control where 0% means no effect; nearly all actives have a fitted effect of over 60% in size
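Cell-based reporter: Huh7 stable for Rab9 promoter-driven luciferase, plated in reduced-serum medium with 10% FBS at 1500 cells/well, compound-treated 24 h at 37 °C, luminescence read after 10 min reagent.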
Active calls of the source: *; ? = inconclusive; . = no result shown; [ ] = dose if it differs, or a comment. An excerpt weighted towards active compounds, which were near 7.5% of everything screened. Calls come from the whole dose curve; as a rule, active = well fitted curve in the direction sought with a large enough effect; inconclusive = small, poorly fitted or top-dose-only effect, or another doubt; inactive = no such curve, though single readings can be large; an effect the other way counts as inactive or inconclusive. Potency is the fitted concentration of half-maximal effect.

SMILES | FLuc counter | SMN2 splice up | NPC1 promoter act | ELG1 genotox | Rab9 promoter act
Cc1ccc(NC(=O)O/N=C/c2c(C)nn(C(C)(C)C)c2C)cc1Cl | 0.13µM* | . | -35% | -12% | -44%
CSc1ccc(-c2cc(=O)c3ccccc3o2)cc1 | 4.8µM* | 11µM* | 24% | 9.2µM* | ?
Nc1c(-c2ccccc2)cnn1-c1ccc(C(=O)O)cc1 | 1.7µM* | 3.2µM* | ? | ? | 0.32µM*
O=C(NCc1ccccc1Cl)c1ccc(NC(=O)c2nsc3ccccc23)cc1 | 3.8µM* | . | . | . | .
Cc1c(/C=N/NC(=O)c2ccc(O)cc2)c2ccccn2c1C(=O)c1ccc(F)cc1 | ? | -35% | 5% | -8% | 6%
O=C(Oc1coc(CSc2ncccn2)cc1=O)c1ccccc1[N+](=O)[O-] | 6.7µM* | 5% | -5% | -16% | 3%
COc1ccccc1C(=O)NCCC(=O)NCCCSc1ccccc1 | -1% | . | -9% | 2% | -5%
COc1ccc2c(c1)C(=O)c1ccccc1CO2 | 6µM* | ? | 4µM* | ? | 3.2µM*
CC(/C=N/Nc1nnc(C)c(=O)[nH]1)=C\c1ccccc1 | 12µM* | ? | ? | 15% | ?
CC(=O)Nc1ccc(NC(=O)Cn2c(=O)n(-c3ccc(C)cc3)c(=O)c3oc4ccccc4c32)cc1 | -5% | -9% | -3% | -8% | -1%
Cc1cccc(C)c1NC(=O)Cn1nc(C)c2sc3ccccc3c2c1=O | -6% | . | . | . | .
O=C(NCc1cccnc1)c1ccc(COc2ccc3c(c2)CCC3)o1 | ? | -52% | 4% | -8% | -1%
COC(=O)c1sc(NC(=O)c2ccc([N+](=O)[O-])o2)c(C#N)c1C | 27µM* | . | -1% | -8% | -9%
Cc1cccc(C(=O)NCCc2nc3ccccc3n2CCC(C)C)c1 | 2% | -16% | . | . | .
O=C(N/N=C/c1cccc(F)c1)c1c(O)c2ccccc2[nH]c1=O | 4% | -22% | ? | ? | ?
Cc1nc(NC(=O)c2ccccc2)sc1-c1csc(Nc2ccc(C(=O)O)cc2)n1 | 0.48µM* | . | 23% | -7% | ?
Cc1ccc(N2C(S)=C(C#N)C(=O)NC2c2cccs2)cc1 (stereo not drawn) | -16% | 4.5µM* | 0% | -1% | 1%
CCOc1ccc(/C=C/c2nc(C#N)c(Nc3ccc(OC)cc3)o2)cc1 | 1% | 8% | . | . | .
O=C(N/N=C/c1ccc(N2CCOCC2)cc1)c1ccccc1NS(=O)(=O)c1cccs1 | ? | 27% | 0% | 0% | 2%
Cc1ccc(/C(N)=N/OC(=O)c2ccc3ccccc3c2)cc1 | 6.7µM* | . | ? | ? | ?
O=S(=O)(c1ccccc1)c1ccc(N2CCCCCC2)cc1 | ? | . | 2% | 0% | 3%
COc1ccccc1N(C)S(=O)(=O)c1ccc(C(=O)NNC(=O)c2ccccc2O)cc1 | -1% | . | -5% | 1% | -26%
COc1cccc(-c2cc(C(=O)Nn3cnnc3)c3ccccc3n2)c1 | 0.95µM* | -1% | 16% | 5% | 23%
S=c1nc(C2CC2)n(-c2ccccc2)[nH]1 | -4% | . | 0% | 4% | -4%
Nc1c(-c2ccccc2)cnn1-c1cccc([N+](=O)[O-])c1 | 15µM* | 19% | ? | ? | ?
SMILES | FLuc counter | SMN2 splice up | NPC1 promoter act | ELG1 genotox | Rab9 promoter act
Cn1cc(S(=O)(=O)N2CCNCC2)cc1C(N)=O | . | . | . | 1% | .
Cc1cc(C)c2cc(C(=O)Nc3ccc4c(c3)OCO4)[nH]c2c1 | ? | . | 2% | 0% | 12%
CCc1cc(C(C)=O)c(O)cc1OCCCCCC(C)(C)c1nn[nH]n1 | . | -17% | . | . | .
NC(=O)c1c(/N=C/c2cccs2)sc2c1CCCC2 | 12µM* | . | 1.3µM* | 9% | ?
Cc1nc2cc(OCc3cc(C(=O)NC(C)c4cnn(C)c4)no3)ccc2s1 (stereo not drawn) | 17µM* | . | 12% | -4% | 27%
Cc1ccc(C)c(NC(=O)N2CCc3cc(S(=O)(=O)N4CCC(C)CC4)ccc32)c1 | 0% | -1% | . | . | .
